# This is a sample that favours compounds with a hit; in the whole collection about 3.9% have one here.
# DUSP3 inh: VHR1 phosphatase inhibitors, primary screen, biochemical, absorbance, uHTS; recombinant VHR phosphatase, pNPP absorbance; inhibition, % at 13.3 µM; 0.52% of 290,000 active; in the data active = inhibition above about 50%
# Target sequence (P51452 whole entry, looked up): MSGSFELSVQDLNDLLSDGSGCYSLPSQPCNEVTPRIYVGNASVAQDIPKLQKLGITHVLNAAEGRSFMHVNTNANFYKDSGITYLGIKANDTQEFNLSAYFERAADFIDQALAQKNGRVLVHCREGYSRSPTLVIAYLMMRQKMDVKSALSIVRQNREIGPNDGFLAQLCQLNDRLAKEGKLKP
# BoNT-A LC inh2: BoNT/A light chain protease inhibitors, primary screen, biochemical, flow cytometry, MLPCN library | Botulinum neurotoxin type A light chain protease (Clostridium botulinum A str. ATCC 3502) | multiplex microsphere protease substrate cleavage | inhibition, % at 10 µM | 0.17% of 360,000 active | AID 588499, 2011
# BoNT F protease: BoNT/F light chain protease inhibitors, primary screen, biochemical, flow cytometry, MLPCN library; Botulinum neurotoxin type F light chain protease (Clostridium botulinum); AID 588497, 2011; inhibition, % at 10 µM; Multiplex microsphere protease cleavage assay; 0.22% of 360,000 active; in the data active = inhibition above about 35%, passing the limit was not always enough; inconclusive = no clear call, values can overlap the other calls
# Anthrax LF prot: Bacillus anthracis LF protease inhibitors, primary screen, biochemical, multiplex microsphere, MLPCN library; Lethal factor (Bacillus anthracis), P15917; multiplex microsphere protease cleavage assay; inhibition, % at 10 µM; 0.12% of 360,000 active; AID 588501, 2011
# SARS 3CLpro inh: SARS-CoV 3CLpro protease inhibitors, primary screen, biochemical, quenched FRET | Replicase polyprotein 1ab (Severe acute respiratory syndrome coronavirus), P0C6X7 | recombinant SARS-CoV 3CLpro, quenched FRET peptide cleavage | 0.14% of 290,000 active | inhibition, % at 6 µM; in the data active = inhibition above about 12%
# Autofluor counter: counter-screen for toxin protease inhibitors: compound fluorescence | compound autofluorescence counterscreen, microsphere flow cytometry; active compounds read high | fluorescence intensity (test concentration not listed) | 3.1% of 360,000 active | AID 624483; in the data active = fluorescence intensity above about 16000; inconclusive = no clear call, values can overlap the other calls
# Numbers stand for hits; i = inactive; ? = inconclusive; nt = no result shown. Cut-off read from the data, not from the text of the source, unless noted: active = inhibition above about 30%; inconclusive = no clear call, values can overlap the other calls; inactive = below that.
SMILES,DUSP3 inh,BoNT-A LC inh2,BoNT F protease,Anthrax LF prot,SARS 3CLpro inh,Autofluor counter
CSc1cccc(NC(=O)CSc2nnc(C)s2)c1,i,i,i,i,i,16404
COc1ccccc1NC(=O)CCS(=O)(=O)c1cc2c(cc1Cl)NC(=O)CO2,i,i,i,i,i,i
Cc1ccc(OCc2nnc(NC(=O)Cc3cccs3)s2)cc1,i,nt,nt,nt,i,nt
Cc1cc(C)n2nc(NCc3ccccc3)nc2n1,i,?,i,i,i,20633
COc1cc(/C=C\C(=O)NCc2ccc3c(c2)cc(C)n3C)cc(OC)c1OC,i,68,i,i,i,i
COC(=O)c1ccsc1NC(=O)CN1CCN(Cc2ccc3c(c2)OCO3)CC1,i,i,i,i,i,21667
Cn1c(=O)c(C(=O)NC2CCCCCCC2)c(O)c2ccccc21,i,i,i,i,i,i
CCN(CC)S(=O)(=O)c1ccc(C(=O)Nc2c3c(nn2C(C)(C)C)CS(=O)(=O)C3)cc1,i,i,i,i,i,23143
CCN(CC)CCNC(=O)NC1CCCCC1,i,?,i,i,i,22854
O=C(Nc1cccc(F)c1)/C(=C/c1ccco1)NC(=O)c1ccco1,i,i,i,i,i,?
C=CCN1CC(c2nc3ccccc3n2Cc2ccccc2)CC1=O (stereo not given),i,?,i,i,i,20701
O=c1cc2c(=O)oc3cc(O)c(O)oc3c2c(O)c1O,112,i,i,i,i,i
CCC(=O)Nc1ccccc1C(=O)OCC(=O)Nc1ccc(S(N)(=O)=O)cc1,i,i,i,i,i,i
CCc1ccccc1NC(=O)CNC(=O)CSC(=S)N1CCCC1,nt,i,i,i,nt,i
CCn1c(SCc2ccccc2)nnc1-c1ccc(S(=O)(=O)N2CCCCC2)cc1,i,i,i,i,i,i
O=C(Cc1c(C(=O)O)[nH]c2ccccc12)Nc1ccc2c(c1)OCO2,i,i,i,i,i,16805
CN(C(=O)COc1ccc(Oc2ccccc2)cc1)C1CCS(=O)(=O)C1 (stereo not given),i,i,i,i,i,i
COc1ccc(N2C(=O)CSC23C(=O)N2c4c(cccc43)C(C)=CC2(C)C)cc1 (stereo not given),i,i,i,i,i,16577
Cc1nc(SCC(=O)NC(C)c2ccccc2)c2oc3ccccc3c2n1 (stereo not given),i,i,i,i,i,19999
COc1ccccc1OC(C)C(=O)Nc1nc(-c2ccc(S(=O)(=O)N3CCOCC3)cc2)cs1 (stereo not given),i,?,i,i,i,23958
COc1ccccc1CN(C)C(=O)c1cccc(S(=O)(=O)N2CCCc3ccccc32)c1,nt,i,i,i,nt,i
CCN(CC)CCNC(=O)C(=O)Nc1cc2c3c(c1)CCC(=O)N3CCC2,i,i,i,i,i,i
COC(=O)C1=NN(c2ccc(Cl)cc2)C2C(=O)N(c3ccccc3OC)C(=O)C12 (stereo not given),i,i,i,i,i,i
CC(C)[C@@H]1Cc2[nH][nH]c(=O)c2[C@H](C(C)C)O1,nt,i,i,i,nt,i
Cn1ncc(Cl)c1C(=O)NC1CCCC1,i,i,i,i,i,i
SMILES,DUSP3 inh,BoNT-A LC inh2,BoNT F protease,Anthrax LF prot,SARS 3CLpro inh,Autofluor counter
Fc1ccc(CSc2nncn2NCc2ccccc2)cc1,i,i,i,i,i,21851
COc1ccc(CN2CN(c3ccc(Cl)cc3)C(=O)N(n3cnnc3)C2)cc1,i,i,i,i,i,i
CCC(=O)N1CCC1(C)C(=O)Nc1ncc(C)s1 (stereo not given),nt,i,i,i,nt,i
Cc1ccc(S(=O)(=O)N2CCCC(C(=O)NCc3ccco3)C2)cc1Cl (stereo not given),i,i,i,i,i,19976
CCOC(=O)C1C(=O)C=C(Nc2ccccc2F)CC1c1ccccc1 (stereo not given),i,i,i,i,i,i
Cc1ccc(C(=O)c2c3ccc([N+](=O)[O-])cc3[n+]([O-])n2CCCN)cc1,nt,i,i,i,nt,i
O=C1CCCc2nc(N3CCN(c4ccccc4)CC3)ncc21,i,i,i,i,i,i
O=C(O)CCC(=O)N1N=C(c2ccccc2)CC1c1ccc(Br)cc1 (stereo not given),i,i,i,i,i,i
Cc1ccc(N2CC(C(=O)NC(C)CCc3ccccc3)CC2=O)cc1 (stereo not given),52.8,i,i,i,i,i
Cc1oc(C(=O)O)cc1COc1ccc2c3c(c(=O)oc2c1)CCC3,i,?,i,i,i,20992
CN1CCN(S(=O)(=O)c2cccc(C(=O)Nc3nc(-c4ccccc4)cs3)c2)CC1,i,i,i,i,i,23294
CCOC(=O)C1(S(=O)(=O)c2ccc(Cl)cc2)CCN(Cc2ccc(Cl)cc2)CC1,i,i,i,i,i,23017
COc1ccc(N2CCN(C(=O)c3csc4ccccc34)CC2)cc1,i,i,i,i,i,16323
COc1ccc(C(=O)COc2ccccc2C(=O)Nc2ccccc2)cc1,i,i,i,i,i,i
CCc1nnc(NC(=O)CCC(=O)Nc2ccc(Cl)cc2)s1,i,i,i,i,i,i
CC(C)CNC(=O)c1cccc(NC(=O)Cc2ccc(Cl)cc2)c1,i,i,i,i,i,i
COc1ccc(CN2C(=O)CCC2(C)C(=O)NCc2cccnc2)c(OC)c1 (stereo not given),i,?,i,i,i,22905
CC(C)NC(=O)c1ccc(-c2cc(C(F)(F)F)ccc2Cl)o1,i,i,i,i,i,22154
Cc1ccc(C(=O)Nc2ccccc2-c2ccccc2)o1,i,i,i,i,i,i
CC(=O)c1c(C)[nH]c(C(=O)N2CCN(c3ccccn3)CC2)c1C,57,i,i,i,i,i
O=C(Cc1ccc(NS(=O)(=O)c2ccc(F)cc2)cc1)NCc1cccnc1,i,i,i,i,i,i
CCC(=NCc1ccccc1)c1c(C(F)(F)F)[nH]n(-c2nc3ccccc3s2)c1=O,i,i,i,i,i,16663
COCCNC(=O)CSc1nc2cc3c(cc2c(=O)n1Cc1ccco1)OCO3,i,i,i,i,i,i
CCOc1ccc(-c2noc(CCC(N)=O)n2)cc1OCC,i,i,i,i,i,21943
O=C1Nc2c(c(=O)[nH]c(=O)n2Cc2ccccc2)C1(NS(=O)(=O)c1ccccc1)C(F)(F)F (stereo not given),i,i,i,i,i,i
COC(=O)c1cc(S(=O)(=O)N2CCC(C)CC2)ccc1F,i,i,i,i,i,22718
CC1=Nc2ccccc2/C1=C\c1nc(-c2ccc(C(F)(F)F)cc2)oc1O,i,i,i,i,i,17953
CCc1ccc(OCC(=O)Nc2ccc(S(=O)(=O)N3CCCC3)cc2)c(Br)c1,i,i,i,i,i,23390
O=C(O)C(c1ccccc1)C(O)c1ccc2c(c1)OCO2 (stereo not given),nt,i,i,i,nt,i
